Test results published in the supplement of paper PMC6555819.

How the values were obtained:
Experiment in all cases: PBM binding z-score (relative to random genomic background probes); higher = stronger binding; sequences stand for … in GC…GCGATTGACAGCGTAGAATGAAGG
[1] = tested on: FXR:RXRa (NR concentration 270 nM, RXRa partner concentration 90 nM)
In short: (§1)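 Regression normalization was applied to scanned fluorescence from custom Agilent 4×180K protein-binding microarrays. Before scanning, arrays were incubated 1 h with ligand-free nuclear receptor dimers, and binding was detected with antibodies against each partner (one per run). Binding z-scores use the random background probes as reference.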

[2] = tested on: LXRa:RXRa (NR concentration 270 nM, RXRa partner concentration 90 nM)
In short: as §1

[3] = tested on: LXRa homodimer (NR concentration 270 nM)
In short: as §1

[4] = tested on: LXRb:RXRa (NR concentration 270 nM, RXRa partner concentration 90 nM)
In short: as §1

[5] = tested on: LXRb homodimer (NR concentration 270 nM)
In short: as §1

[6] = tested on: PPARa:RXRa (NR concentration 270 nM, RXRa partner concentration 90 nM)
In short: as §1

[7] = tested on: PPARg:RXRa (NR concentration 180 nM, RXRa partner concentration 90 nM)
In short: as §1

[8] = tested on: PPARg:RXRa 270nM:90nM, anti-RXR (NR concentration 270 nM, RXRa partner concentration 90 nM)
In short: as §1

[9] = tested on: PPARg:RXRa 30nM:10nM, anti-RXR (NR concentration 30 nM, RXRa partner concentration 10 nM)
In short: as §1

[10] = tested on: PPARg:RXRa 90nM:30nM, anti-RXR (NR concentration 90 nM, RXRa partner concentration 30 nM)
In short: as §1

[11] = tested on: PPARg:RXRa DBDmut IVT, anti-RXR (DBD mutation: RXRa K156A/R161A, NR concentration 270 nM, RXRa partner concentration 90 nM)
In short: as §1

[12] = tested on: PPARg:RXRa IVT, anti-PPARg (NR concentration 270 nM, RXRa partner concentration 90 nM)
In short: as §1

[13] = tested on: PPARg DBDmut:RXRa IVT, anti-PPARg (DBD mutation: PPARg1 K132A/R137A, NR concentration 270 nM, RXRa partner concentration 90 nM)
In short: as §1

[14] = tested on: PPARg DBDmut IVT, anti-PPARg (DBD mutation: PPARg1 K132A/R137A, NR concentration 270 nM)
In short: as §1

[15] = tested on: PPARg homodimer (NR concentration 180 nM)
In short: as §1

[16] = tested on: PXR:RXRa (NR concentration 270 nM, RXRa partner concentration 90 nM)
In short: as §1

[17] = tested on: PXR homodimer (NR concentration 270 nM)
In short: as §1

[18] = tested on: RARa:RXR (NR concentration 270 nM, RXRa partner concentration 90 nM)
In short: as §1

[19] = tested on: RARa homodimer (NR concentration 270 nM)
In short: as §1

[20] = tested on: RARb:RXRa (NR concentration 270 nM, RXRa partner concentration 90 nM)
In short: as §1

Row | Sequence | PBM binding z-score [1] | PBM binding z-score [2] | PBM binding z-score [3] | PBM binding z-score [4] | PBM binding z-score [5] | PBM binding z-score [6] | PBM binding z-score [7] | PBM binding z-score [8] | PBM binding z-score [9] | PBM binding z-score [10] | PBM binding z-score [11] | PBM binding z-score [12] | PBM binding z-score [13] | PBM binding z-score [14] | PBM binding z-score [15] | PBM binding z-score [16] | PBM binding z-score [17] | PBM binding z-score [18] | PBM binding z-score [19] | PBM binding z-score [20]
1 | CCTACTGGGCCACGAGAGGTCATTGATTCAGTGA | 3.4 | 4.47 | 4.55 | 3.57 | 0.302 | 4.09 | 4.45 | 4.16 | 1.68 | 3.1 | 6.03 | 5.58 | -0.253 | -0.977 | 3.46 | 5.52 | 2.52 | 5.15 | 1.39 | 3.27
2 | GAACCAAGGTGAATAGGTCGTTGATGAGTAGGCG | 0.855 | 0.803 | -0.0902 | 0.55 | -0.922 | 2.46 | 1.74 | 1.97 | 0.275 | 1.25 | 1.81 | 2.56 | -0.234 | -0.27 | 0.411 | 0.765 | -0.0642 | 1.68 | -0.0573 | 1.95
3 | CGAACGAGGGCATGAGTTGATACCAAATGCCGAT | 0.819 | 0.53 | -0.18 | 0.374 | -0.612 | 1.57 | 1.61 | 1.67 | 0.555 | 0.997 | 2.76 | 2.32 | -0.303 | -0.419 | 0.59 | 0.723 | 0.347 | 0.695 | -0.402 | 2.03
4 | GATACAGGGTCAGCTAGAGGCCAAAGTATGGAAA | 5.01 | 3.57 | 0.0556 | 3.09 | -0.391 | 4.59 | 3.94 | 3.58 | 1.03 | 2.36 | 1.15 | 2.73 | 0.457 | 0.0688 | 3.56 | 4.24 | 0.247 | 5.28 | 0.349 | 4.25
5 | CCTATTAGTTGACCATAAGGGGAACCGAAGCTCG | 0.142 | 0.366 | 0.327 | 0.217 | 0.84 | 0.0558 | 0.299 | 0.112 | -0.0773 | 0.104 | 0.601 | 0.106 | 0.62 | 0.755 | 1.54 | 0.541 | 0.854 | 0.248 | 2.37 | 0.582
6 | ATCTCTAGGTAACCAGGTTCAGTGAATGCCGAAC | 0.339 | 0.277 | 0.415 | 0.528 | 0.703 | 1.37 | 0.883 | 0.861 | 0.15 | 0.492 | 3.75 | 3.09 | 0.459 | 0.795 | 1.07 | 0.948 | 0.388 | 0.808 | 0.438 | 0.668
7 | CAAACTAGGTCATCGGAAGGTCAAAGTCCGCATG | 6.11 | 5.83 | 5.44 | 4.82 | 1.45 | 6.01 | 8.72 | 7.35 | 5.14 | 7.04 | 7.98 | 8.45 | 2.01 | 2.98 | 5.96 | 5.37 | 1.97 | 6.84 | 1.67 | 4.97
8 | TCTTGTAGATCAAGCATGTTAAGAAAGCCTGAGT | 0.693 | 0.403 | -0.106 | 0.334 | -0.513 | 0.796 | -0.182 | 1.46 | 2.56 | 2.01 | 1.83 | 0.509 | 0.824 | -0.00587 | -0.0678 | 0.378 | 0.162 | 0.466 | 0.241 | -0.0485
